# Results filed as inconclusive are left out. Calls of active or inactive are those of the source. How the source made its calls: active means hit-call score of the fitted dose curve at least 0.9, where 1 is the maximum; inconclusive means response in the unintended direction; inactive means score below 0.9.
# Molecular target: Estrogen receptor beta (Homo sapiens) (UniProt Q92731)
# Assay: OT_ER_ERbERb_0480: Odyssey Thera (OT) 8-hour HEK293T Protein-Complementation Assay for Estrogen Receptor-beta/-beta Homodimer (AID 2283357)
# Description: OT_ER_ERbERb_0480 is a cell-based assay that uses HEK293T, a human kidney cell line, with measurements taken at 8 hours after chemical dosing in a 384-well plate.OT_ER_ERbERb_0480 is one of one assay component(s) measured or calculated from the OT_ER_ERbERb_0480 assay. It is designed to make measurements of protein fragment complementation, a form of binding reporter, as detected with fluorescence intensity signals by Protein-fragment Complementation technology.Data from the assay component OT_ER_ERbERb_0480 was analyzed into 1 assay endpoint. This assay endpoint, OT_ER_ERbERb_0480, was analyzed in the positive analysis fitting direction relative to DMSO as the negative control and baseline of activity. Using a type of binding reporter, measures of receptor for gain-of-signal activity can be used to understand the binding at the pathway-level as they relate to the gene ESR2. Furthermore, this assay endpoint can be referred to as a primary readout, because the performed assay has only produced 1 assay endpoint. To generalize the intended target to other relatable targets, this assay endpoint is annotated to the nuclear receptor intended target family, where the subfamily is steroidal.
# Protein-fragment complementation assay, or PCA, is a method for the identification and quantification of protein-protein interactions. In the PCA, the proteins of interest ("bait" and "prey") are each covalently linked to fragments of a third protein (e.g. DHFR, which acts as a "reporter"). Interaction between the bait and the prey proteins brings the fragments of the reporter protein in close proximity to allow them to form a functional reporter protein whose activity can be measured. The OT ER beta / ER beta assay is a homodimer PCA of the ligand binding domain (LBD; amino acids 310-547) of human ER beta stably expressed in HEK293T cells. […] Cells are fixed in 4 percent formaldehyde and stained with Draq5 (BioStatus) to identify cells prior to signal detection. Fluorescent signal in the basal state of the assay is very low and is primarily punctuate and cytoplasmic. Modulation of this assay is quantified as an increase in mean fluorescence intensity in the nucleus (for agonists) or in the nucleus and cytoplasm (antagonists) relative to vehicle controls, and can be quantified on a high content imaging device or a laser scanning cytometer. The latter instrument is favored for this assay because of the rapid mode of data acquisition, the ability to acquire data from the entire cell population in a well (as opposed to a fraction of the well on the high content devices) and the larger dynamic range typically achieved with this instrument. To assess sensitivity of the ER beta/ER beta LBD assay to ligand, cells were treated with the ER agonist 17- beta-estradiol (E2) in 10-point concentration- response format for 8 hours and monitored response on a laser scanning plate cytometer (Acumen eX3; TTP Lab Tech).
# Chain of Estrogen receptor beta (Homo sapiens) (Q92731 whole entry, looked up): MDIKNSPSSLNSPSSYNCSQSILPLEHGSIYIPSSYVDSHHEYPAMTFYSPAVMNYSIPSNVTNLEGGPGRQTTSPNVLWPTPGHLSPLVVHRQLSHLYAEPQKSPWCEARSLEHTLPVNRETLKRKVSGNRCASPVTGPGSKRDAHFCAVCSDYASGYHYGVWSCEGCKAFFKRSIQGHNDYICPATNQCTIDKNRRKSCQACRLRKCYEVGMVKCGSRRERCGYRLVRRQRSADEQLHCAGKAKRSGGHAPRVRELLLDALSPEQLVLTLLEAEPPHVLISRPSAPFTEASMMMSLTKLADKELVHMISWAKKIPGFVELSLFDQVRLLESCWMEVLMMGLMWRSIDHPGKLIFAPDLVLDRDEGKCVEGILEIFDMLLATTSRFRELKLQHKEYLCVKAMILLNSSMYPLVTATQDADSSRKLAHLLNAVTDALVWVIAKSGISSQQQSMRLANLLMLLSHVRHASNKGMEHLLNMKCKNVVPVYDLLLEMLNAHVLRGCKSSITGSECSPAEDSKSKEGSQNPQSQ
SMILES,outcome,AC50
CC12CCC(C1)C(C)(C)C2O (stereo not given),inactive,
C1CCCNCC1,inactive,
CCCO,inactive,
CCCCCCCCCCCCS,inactive,
CC(=O)CC(=O)N(C)C,inactive,
COc1ccccc1O,inactive,
CCCCC/C=C\C=C\C(=O)OCC,inactive,
CCCC1CCC(=O)CC1,inactive,
COC(=O)c1ccc(C(=O)OC)cc1,inactive,
CCNC(=S)NCC,inactive,
CC(=O)C1=C(C)[C@@H]2C[C@@]3(C1)[C@H](C)CC[C@H]3C2(C)C,,12.8 µM (active)
COc1ccc2[nH]cc(CCNC(C)=O)c2c1,inactive,
CC(O)CN (stereo not given),inactive,
CCCc1ccc(N)cc1,inactive,
[O-]/[N+](=N\O)c1ccccc1,inactive,
CCCCC(CC)COCCO (stereo not given),inactive,
CC(=O)c1ccc(O)cc1,inactive,
CC(=O)C1C(=O)C=C(C)OC1=O (stereo not given),inactive,
O=S(=O)(O)c1cc(S(=O)(=O)O)c2c(N=Nc3ccccc3)c(O)ccc2c1,inactive,
CCOCC(C)O (stereo not given),inactive,

SMILES,outcome,AC50
CCCC(O)C(CC)CO (stereo not given),inactive,
CCCCCCOc1ccc(O)cc1,,11.9 µM (active)
COC(=O)C(C)Oc1ccc(Oc2ncc(C(F)(F)F)cc2Cl)cc1 (stereo not given),inactive,
CCCCCCCCCCOC(=O)c1ccccc1C(=O)OCCCCCCCC,inactive,
c1ccc2scnc2c1,inactive,
CCCO[Si](OCCC)(OCCC)OCCC,inactive,
CCC(C)COC(=O)CC(C)C (stereo not given),inactive,
COc1cc(OC)c2ccc(=O)oc2c1,inactive,
CCCCCCCCCO,inactive,
CCCCOCCOCCOCCO,inactive,
CCO[Si](CC)(OCC)OCC,inactive,
C=CCCCCCCCCC(=O)OCC,inactive,
CC(=O)c1ccc2ccccc2c1,inactive,
CCCC[N+](C)(CCCC)CCCC,inactive,
CN1CCc2cccc3c2[C@H]1Cc1ccc(O)c(O)c1-3,inactive,
O=C1OC2(c3ccc(O)cc3Oc3cc(O)ccc32)c2ccccc21,inactive,
[Na+],inactive,
CCCCCCCCCOS(=O)(=O)O,inactive,
CC(C)N(c1ccccc1)C(C)C,inactive,
CNC(=C[N+](=O)[O-])NCCSCc1ccc(CN(C)C)o1,inactive,

# Reference: PubChem BioAssay (EPA / NIEHS)
